Inconclusive results are not listed. Where a call stands in place of a potency, no number is given. The source made the active and inactive calls. Calls follow the shape of the dose curve; as a rule, active = well fitted inhibition curve with a large enough effect; inconclusive = small, poorly fitted or top-dose-only effect; inactive = no such curve, though single readings can be large or run the other way.
The molecules below were run against Tumor susceptibility gene 101 protein (Homo sapiens) (UniProt Q99816) (assay: qHTS Assay for Iinhibitors of HIV-1 Budding by Blocking the Interaction of PTAP/TSG101: Hit Validation in TR assay). Conditions: Tsg101 binding domain + Texas Red-labeled PTAP peptide, fluorescence polarization, 20 min; series mostly up to 57.5 µM.
Sequence of Tumor susceptibility gene 101 protein (Homo sapiens) (Q99816 whole entry, looked up, the tested form may be a part): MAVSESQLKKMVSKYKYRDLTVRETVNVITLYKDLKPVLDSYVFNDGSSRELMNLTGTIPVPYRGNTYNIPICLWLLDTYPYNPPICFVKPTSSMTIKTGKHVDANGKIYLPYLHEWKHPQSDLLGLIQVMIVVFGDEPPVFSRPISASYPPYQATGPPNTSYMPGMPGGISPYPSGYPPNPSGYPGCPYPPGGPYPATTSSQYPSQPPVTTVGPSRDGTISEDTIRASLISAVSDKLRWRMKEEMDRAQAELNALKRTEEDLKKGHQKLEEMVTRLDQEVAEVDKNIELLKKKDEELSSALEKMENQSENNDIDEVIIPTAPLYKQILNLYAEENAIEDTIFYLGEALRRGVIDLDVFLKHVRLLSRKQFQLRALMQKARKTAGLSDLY
Procedure, shortened: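 Texas Red-PTAP peptide (50 nM) binding to Tsg101 binding domain (10 uM), both final, in pH 7.5 HEPES buffer, read as polarization after 20 min at room temperature; compounds pinned before peptide addition.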
For `O=C(c1ccccc1)[C@@H]1[C@@H]2C(=O)N(c3ccc(F)cc3)C(=O)[C@@H]2C2CCCN21` (some centres undefined), the Potency was “inactive”.
In the case of `c1ccc2c(c1)CCCN2Cc1nnnn1CC1CCCO1` (centres undefined), the Potency is reported as 18.3 µM (active).
`NS(=O)(=O)c1ccc(N=Nc2c[nH]c(=O)c(O)c2)cc1` was tested, and the Potency was “inactive”.
With `CCc1c(C)sc(NC(=O)c2ccccc2[N+](=O)[O-])c1C(N)=O` the Potency was “inactive”.
In the case of `Oc1ccc2nnc3c(Br)cnn3c2c1`, the Potency is reported as “inactive”.
With `Nc1ccc(-c2c3ccc(=O)cc-3oc3cc(O)ccc23)cc1C(=O)O` the Potency was 36.6 µM (active).
With `O=C1NC(=S)/C(=C\c2ccc(-c3ccccc3Cl)o2)S1` the Potency was “inactive”.
In the case of `O=[N+]([O-])c1ccc(-c2cn3nc(-c4ccccc4)c(-c4ccccc4)nc3n2)cc1`, the Potency is reported as “inactive”.
In the case of `Cc1nn(C)c(C)c1N1C(=O)c2cccc3c(N)ccc(c23)C1=O`, the Potency is reported as “inactive”.
With `CC1(C)CC(=O)C2=C(C1)OC(N)=C(C#N)C2c1cc2c(cc1[N+](=O)[O-])OCO2` (centres undefined) the Potency was “inactive”.
`N#Cc1ccsc1NC(=O)CSc1nncs1` was tested, and the Potency was “inactive”.
For `Cc1ccc(-c2nc(C=Nc3ccc(O)cc3)c(O)o2)cc1`, the Potency was “inactive”.
In the case of `Nc1cccc2c(O)cc(S(=O)(=O)O)cc12`, the Potency is reported as “inactive”.
In the case of `CCC1(c2ccccc2)NC(=O)N(CC(=O)Nc2ccc(OC)nc2)C1=O` (centres undefined), the Potency is reported as “inactive”.
With `O=C1/C(=N\S(=O)(=O)c2cccs2)C([n+]2cccc(Cc3ccccc3)c2)=C([O-])c2ccccc21` the Potency was “inactive”.
In the case of `Fc1ccc(C2=CC(c3ccco3)n3ncnc3N2)cc1` (centres undefined), the Potency is reported as “inactive”.
`COc1cc(OC)c(-c2cc(C(=O)O)ccc2OC)c(OC)c1` was tested, and the Potency was “inactive”.
`COc1ccc(/C=C2/N=C(c3cccs3)OC2=O)cc1OC(C)C` was tested, and the Potency was “inactive”.
`O=C(CN1C(=O)NC(Cc2c[nH]c3ccccc23)C1=O)Nc1ccccc1C(F)(F)F` (centres undefined) was tested, and the Potency was “inactive”.
With `Oc1[nH]c2ccccc2c1N=Nc1ccccc1` the Potency was “inactive”.
`O=C(NCC1CCCO1)c1cccc2c1C(=O)c1ccc(N3CCC(Cc4ccccc4)CC3)cc1S2(=O)=O` (centres undefined) was tested, and the Potency was “inactive”.
With `Cc1cc2nc3c(=O)n(CCc4ccccc4)c(=O)[nH]c3nc2cc1N` the Potency was “inactive”.
With `Cc1cccc(N2C(=O)c3cccc4c(N)ccc(c34)C2=O)c1` the Potency was “inactive”.
With `C/C(=N/NC(=O)c1ccncc1)c1cc2ccc(O)cc2oc1=O` the Potency was “inactive”.
With `Brc1ccc(C2=CC(c3cccs3)n3ncnc3N2)cc1` (centres undefined) the Potency was “inactive”.
For `CC(=O)Nc1ccc2cc3ccc(NC(C)=O)cc3nc2c1`, the Potency was “inactive”.
`Cc1ccc(C)c2nc3sc(C(=O)N4CCCc5ccccc54)c(N)c3cc12` was tested, and the Potency was “inactive”.
`Cc1cc2nc3c(=O)n(Cc4ccccc4)c(=O)[nH]c3nc2cc1N` was tested, and the Potency was “inactive”.
With `COc1ccc(N=Nc2nc3cc(Br)c(Br)cc3n2C)c(OC)c1` the Potency was “inactive”.
In the case of `CCN(CC)c1nc2ccccc2nc1C(C#N)C(=O)NCCc1ccccc1` (centres undefined), the Potency is reported as “inactive”.
`O=C(OCCN1C(=O)c2cccc3c(N4CCOCC4)ccc(c23)C1=O)c1ccc(Cl)cc1Cl` was tested, and the Potency was “inactive”.
In the case of `Cc1nn(-c2ccccc2)c(N2CCCC2)c1/C=C1\N=C(c2ccc(F)cc2)OC1=O`, the Potency is reported as “inactive”.
For `O=C1c2cccc3c(O)ccc(c23)C(=O)N1c1ccc(Cl)cc1`, the Potency was “inactive”.
With `COc1ccc(C2C(C(=O)c3cccs3)=C(O)C(=O)N2c2nnc(C)s2)cc1OC` (centres undefined) the Potency was “inactive”.
For `O=C1C=CC(=O)c2c(O)c(CO)c(CO)c(O)c21`, the Potency was “inactive”.
With `CCc1ccccc1N=Cc1c(C)c(C#N)c2[nH]c3ccccc3n2c1=O` the Potency was “inactive”.
In the case of `COc1ccccc1N1C(=O)C2C(C(=O)c3ccccc3)=NN(c3ccc(C)cc3)C2C1=O` (centres undefined), the Potency is reported as “inactive”.
`CC(C)(C)N=Cc1c(O)ccc2oc3c(c12)CCCC3` was tested, and the Potency was “inactive”.
In the case of `CN1CC=C2C(C#N)=C(N)C(C#N)(C#N)C(Cc3ccccc3)C2C1` (centres undefined), the Potency is reported as “inactive”.
Potency is read from the fitted curve at half-maximal effect.
